Laboratory results reported in PubChem BioAssay.
Values without a mark were called inactive. Activity calls are given as the source filed them. Unless noted, no rule for the calls is given here.

Test system: not listed separately
Assay: human hepatoma cell viability loss – ATP luminescence, cytotoxicity control for P. falciparum antimalarial project, primary screen (AID 2303;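 active = inhibition above 50%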;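 also: 0% = DMSO wells and 100% = digitonin-killed cells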)
Details: HepG2 viability, 24-48 h, at 10 µM, active compounds read high

With `O=C(/C=C/c1ccc(Cl)c(Cl)c1)NCCCCCN1CCC(NC(=O)Nc2ccc(Cl)c(C(F)(F)F)c2)CC1` the inhibition was 76% (active).
In the case of `Cc1cc(N(C)C)nc(Nc2ccc(NC(=O)c3c(F)cccc3F)cc2)n1`, the inhibition is reported as 50% (active).
In the case of `O=C(O)/C=C/c1cccc(F)c1F`, the inhibition is reported as 58% (active).

First: Cc1cc(CNCCCCCNCc2ccc(Cl)cc2)ccc1O
Second: c1ccc2ncc(CNCCCCCCCCNCc3cnc4ccccc4c3)cc2c1
The inhibition of the first is higher: 12% for the first, 8% for the second.

Going from `O=C(Nc1ccc(F)cc1)NC1CCN(c2ccnc3cc(Cl)ccc23)CC1` to `N#Cc1ccc(CN2CCCN(c3ccc(NC(=O)c4ccc(F)cc4)cc3)CC2)cc1`, the inhibition rises from 10% to 12%.

Compared with `COc1cc(OC)c(NC(=O)C2c3ccccc3C(=O)N(C)C2c2cccs2)cc1Cl` (stereo not given), `COc1cccc(C(=O)Nc2ccc(S(=O)(=O)c3cc4c(cc3OC)CCN(C)CC4)cc2)c1` is lower in inhibition: 4% for the first, -11% for the second.

Compared with `Cc1[nH]cc(Br)c(=O)c1-c1ccc(Oc2ccccc2)cc1`, `OC(CNCc1ccccc1Oc1ccccc1)c1cc(Br)cs1` (stereo not given) is lower in inhibition: -5% for the first, -13% for the second.

Compared with `COc1ccc2nccc([C@@H](O)CN3CCC(NCc4ccc5c(c4)NC(=O)C(C)(C)O5)CC3)c2c1`, `COc1ccc2c(NN=Cc3ccc(N(C)C)cc3)ccnc2c1` is higher in inhibition: 6% for the first, 12% for the second.

Compared with `CCCN1CCN(c2cc(S(=O)(=O)Nc3ccc(C(=O)NCc4cccc(C(F)(F)F)c4)cc3)ccc2OC)CC1`, `O=C(Nc1ccc(C(F)(F)F)cc1)c1ccc(S(=O)(=O)NC2CCN(Cc3ccccc3)C2)cc1` (stereo not given) is higher in inhibition: 27% for the first, 42% for the second.

Going from `CC(C)CNCc1cccc(-c2cccc(CN(CCCN3CCN(C)CC3)C(=O)Nc3ccccc3)c2)c1` to `Cc1cc(N[C@@H](Cc2ccccc2)C(=O)NCc2cccc(F)c2)nc(NCCc2cccs2)n1`, the inhibition falls from 25% to 9%.

First: C=CCOC(=O)N1CCC(CNCc2cccc(-c3ccc(-c4nc5c(C)cccc5[nH]4)s3)c2)C1 (stereo not given)
Second: NC1CCN(CCNCc2cccc(-c3ccc(-c4nc5ccc(F)cc5[nH]4)cc3)c2)C1 (stereo not given)
The inhibition of the first is higher: 11% for the first, 8% for the second.

First: Cc1nc2ccc3ccc(CNc4ccc5c(c4)CN([C@H](CCC(=O)O)C(=O)O)C5=O)cc3c2c(=O)[nH]1
Second: Cc1cccc2[nH]c(-c3cccc(-c4cccc(NC(=O)CNC(=O)c5ccc(O)cc5)c4)c3)nc12
The inhibition of the first is higher: 38% for the first, 9% for the second.

First: O=C(CN(c1cccc(C(F)(F)F)c1)S(=O)(=O)c1ccc(Cl)cc1)NCCC(c1ccccc1)c1ccccc1
Second: O=C(c1ccccc1F)N(Cc1ccc(Cl)cc1)c1ccccn1
The inhibition of the first is higher: 14% for the first, -3% for the second.

Going from `CCOc1ccc(-c2nc(NC(=O)COc3ccc(OC)cc3)sc2C)cc1` to `CCOc1ccc(-c2nonc2NC(=O)c2ccc(F)cc2)cc1OCC`, the inhibition rises from 0% to 36%.

Compared with `CC(=O)Nc1csc(-c2cnc(/C=C(\C)C[C@@H]3OC[C@H](C[C@@H]4O[C@H]4[C@@H](C)[C@H](C)O)[C@@H](O)[C@H]3O)o2)c1`, `CN(C(=O)NCCc1ccccc1)C1CCN(CCCCCNC(=O)/C=C/c2ccc(Cl)c(Cl)c2)CC1` is higher in inhibition: 1% for the first, 43% for the second.

First: NC(N)=NN=Cc1ccc2ccc3ccccc3c2c1
Second: N#Cc1ccc(C=Cc2nccc3c2[nH]c2ccccc23)cc1
The inhibition of the first is higher: 34% for the first, 33% for the second.

Going from `CC(C)CCNC(=O)C1Cc2c([nH]c3cc(Br)ccc23)C2(CCN(Cc3ccccc3)CC2)N1` (stereo not given) to `CCc1ccc(CN2CCC(CNC(=O)c3cc(-c4ccccc4Cl)cs3)C2)cc1` (stereo not given), the inhibition rises from 10% to 14%.

First: N#Cc1cccc(C(=O)Nc2cccc(-c3ccc(CN4CCCC4)cc3)c2)c1
Second: OC1CCCN(Cc2cccc(-c3ccc(-c4nc5ccc(C(F)(F)F)cc5[nH]4)cc3)c2)C1 (stereo not given)
The inhibition of the first is lower: 11% for the first, 27% for the second.

Compared with `COc1ccccc1-n1ccnc1SCC(=O)Nc1cc(C(F)(F)F)ccc1Cl`, `CNc1nc(NN=Cc2cc3c(cc2[N+](=O)[O-])OCO3)nc(Nc2cccc(C(F)(F)F)c2)n1` is higher in inhibition: -2% for the first, -1% for the second.

Compared with `COc1cccc(-c2ccc3c(-c4cccc(S(C)(=O)=O)c4)cnc(N)c3c2)c1`, `COc1ccc(CNC2Cc3ccccc3C2)cc1-c1ccc(S(=O)(=O)NCCN2CCCC2)cc1` is lower in inhibition: 45% for the first, 40% for the second.

Going from `CCCc1cn2c3c(cc(C(=O)N[C@@H](Cc4ccccc4)[C@H](O)CNC4CCCCC4)cc13)N(C)S(=O)(=O)CC2` to `CCc1cn2c3c(cc(C(=O)N[C@@H](Cc4ccccc4)[C@H](O)CNC4CCC4)cc13)N(C)S(=O)(=O)CC2`, the inhibition falls from 3% to -4%.

Compound `Cc1cc(CNCC(CCNc2cc(=O)c3ccccc3[nH]2)NCc2cc(Br)cc(Br)c2)oc1C` (stereo not given) has an inhibition of 4%.

Target: L-lactate dehydrogenase (Plasmodium falciparum (isolate CDC / Honduras)) (UniProt Q27743)
Sequence (Q27743 whole entry, looked up): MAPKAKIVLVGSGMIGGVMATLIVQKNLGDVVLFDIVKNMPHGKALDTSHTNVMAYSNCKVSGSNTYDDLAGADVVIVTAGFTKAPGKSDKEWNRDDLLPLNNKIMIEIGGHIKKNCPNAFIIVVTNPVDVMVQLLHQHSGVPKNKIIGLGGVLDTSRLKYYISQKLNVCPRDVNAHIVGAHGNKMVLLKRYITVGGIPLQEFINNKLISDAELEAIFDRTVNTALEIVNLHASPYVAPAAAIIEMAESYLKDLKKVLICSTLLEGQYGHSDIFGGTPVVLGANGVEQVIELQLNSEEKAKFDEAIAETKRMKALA
Assay: PfLDH activity inhibition – cell lysate, 3D7 strain, counter-screen for P. falciparum growth inhibition project (AID 2304);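 also: 0% = vehicle and 100% = reference inhibitor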
Details: P. falciparum 3D7 crude extract, LDH APAD/NBT absorbance; at 2 µM; active compounds read high

Going from `O=C(/C=C/c1ccc(Cl)c(Cl)c1)NCCCCCN1CCC(NC(=O)Nc2ccc(Cl)c(C(F)(F)F)c2)CC1` to `CN(C(=O)NCCc1ccccc1)C1CCN(CCCCCNC(=O)/C=C/c2ccc(Cl)c(Cl)c2)CC1`, the inhibition falls from -1% to -7%.

First: Cc1cc(CNCCCCCNCc2ccc(Cl)cc2)ccc1O
Second: c1ccc2ncc(CNCCCCCCCCNCc3cnc4ccccc4c3)cc2c1
The inhibition of the first is lower: -7% for the first, -3% for the second.

Going from `O=C(Nc1ccc(F)cc1)NC1CCN(c2ccnc3cc(Cl)ccc23)CC1` to `N#Cc1ccc(CN2CCCN(c3ccc(NC(=O)c4ccc(F)cc4)cc3)CC2)cc1`, the inhibition falls from 0% to -2%.

First: COc1cc(OC)c(NC(=O)C2c3ccccc3C(=O)N(C)C2c2cccs2)cc1Cl (stereo not given)
Second: COc1cccc(C(=O)Nc2ccc(S(=O)(=O)c3cc4c(cc3OC)CCN(C)CC4)cc2)c1
The inhibition of the first is lower: -5% for the first, -1% for the second.

Compared with `Cc1[nH]cc(Br)c(=O)c1-c1ccc(Oc2ccccc2)cc1`, `OC(CNCc1ccccc1Oc1ccccc1)c1cc(Br)cs1` (stereo not given) is higher in inhibition: -6% for the first, -4% for the second.

Going from `COc1ccc2nccc([C@@H](O)CN3CCC(NCc4ccc5c(c4)NC(=O)C(C)(C)O5)CC3)c2c1` to `COc1ccc2c(NN=Cc3ccc(N(C)C)cc3)ccnc2c1`, the inhibition falls from 3% to -1%.

Compared with `CCCN1CCN(c2cc(S(=O)(=O)Nc3ccc(C(=O)NCc4cccc(C(F)(F)F)c4)cc3)ccc2OC)CC1`, `O=C(Nc1ccc(C(F)(F)F)cc1)c1ccc(S(=O)(=O)NC2CCN(Cc3ccccc3)C2)cc1` (stereo not given) is higher in inhibition: -3% for the first, 5% for the second.

Compared with `CC(C)CNCc1cccc(-c2cccc(CN(CCCN3CCN(C)CC3)C(=O)Nc3ccccc3)c2)c1`, `Cc1cc(N[C@@H](Cc2ccccc2)C(=O)NCc2cccc(F)c2)nc(NCCc2cccs2)n1` is higher in inhibition: 1% for the first, 2% for the second.

First: C=CCOC(=O)N1CCC(CNCc2cccc(-c3ccc(-c4nc5c(C)cccc5[nH]4)s3)c2)C1 (stereo not given)
Second: NC1CCN(CCNCc2cccc(-c3ccc(-c4nc5ccc(F)cc5[nH]4)cc3)c2)C1 (stereo not given)
The inhibition of the first is lower: -6% for the first, 2% for the second.

Going from `Cc1nc2ccc3ccc(CNc4ccc5c(c4)CN([C@H](CCC(=O)O)C(=O)O)C5=O)cc3c2c(=O)[nH]1` to `Cc1cccc2[nH]c(-c3cccc(-c4cccc(NC(=O)CNC(=O)c5ccc(O)cc5)c4)c3)nc12`, the inhibition falls from 2% to -1%.

Going from `O=C(CN(c1cccc(C(F)(F)F)c1)S(=O)(=O)c1ccc(Cl)cc1)NCCC(c1ccccc1)c1ccccc1` to `O=C(c1ccccc1F)N(Cc1ccc(Cl)cc1)c1ccccn1`, the inhibition rises from -2% to 1%.

Compared with `CCOc1ccc(-c2nc(NC(=O)COc3ccc(OC)cc3)sc2C)cc1`, `CCOc1ccc(-c2nonc2NC(=O)c2ccc(F)cc2)cc1OCC` is higher in inhibition: -9% for the first, 0% for the second.

Going from `CC(=O)Nc1csc(-c2cnc(/C=C(\C)C[C@@H]3OC[C@H](C[C@@H]4O[C@H]4[C@@H](C)[C@H](C)O)[C@@H](O)[C@H]3O)o2)c1` to `CCc1cn2c3c(cc(C(=O)N[C@@H](Cc4ccccc4)[C@H](O)CNC4CCC4)cc13)N(C)S(=O)(=O)CC2`, the inhibition falls from 0% to -3%.

First: NC(N)=NN=Cc1ccc2ccc3ccccc3c2c1
Second: N#Cc1ccc(C=Cc2nccc3c2[nH]c2ccccc23)cc1
The inhibition of the first is higher: 5% for the first, 0% for the second.

First: CC(C)CCNC(=O)C1Cc2c([nH]c3cc(Br)ccc23)C2(CCN(Cc3ccccc3)CC2)N1 (stereo not given)
Second: CCc1ccc(CN2CCC(CNC(=O)c3cc(-c4ccccc4Cl)cs3)C2)cc1 (stereo not given)
The inhibition of the first is lower: -5% for the first, -2% for the second.

Going from `Cc1cc(N(C)C)nc(Nc2ccc(NC(=O)c3c(F)cccc3F)cc2)n1` to `CNc1nc(NN=Cc2cc3c(cc2[N+](=O)[O-])OCO3)nc(Nc2cccc(C(F)(F)F)c2)n1`, the inhibition rises from -1% to 2%.

Compared with `N#Cc1cccc(C(=O)Nc2cccc(-c3ccc(CN4CCCC4)cc3)c2)c1`, `OC1CCCN(Cc2cccc(-c3ccc(-c4nc5ccc(C(F)(F)F)cc5[nH]4)cc3)c2)C1` (stereo not given) is higher in inhibition: 1% for the first, 4% for the second.

First: COc1ccccc1-n1ccnc1SCC(=O)Nc1cc(C(F)(F)F)ccc1Cl
Second: COc1ccc(CNC2Cc3ccccc3C2)cc1-c1ccc(S(=O)(=O)NCCN2CCCC2)cc1
The inhibition of the first is higher: 2% for the first, -7% for the second.

Going from `O=C(O)/C=C/c1cccc(F)c1F` to `COc1cccc(-c2ccc3c(-c4cccc(S(C)(=O)=O)c4)cnc(N)c3c2)c1`, the inhibition falls from -1% to -6%.

Compared with `CCCc1cn2c3c(cc(C(=O)N[C@@H](Cc4ccccc4)[C@H](O)CNC4CCCCC4)cc13)N(C)S(=O)(=O)CC2`, `Cc1cc(CNCC(CCNc2cc(=O)c3ccccc3[nH]2)NCc2cc(Br)cc(Br)c2)oc1C` (stereo not given) is higher in inhibition: -2% for the first, 2% for the second.
